In all, about 360,000 compounds went through this assay and about 7,300 (2%) were called active. Cut-off read from the data, not from the text of the source: active = inhibition above about 50%; inactive = the rest. The sample as a whole holds a higher share of actives than the screen did.
Test: inhibitors of TWEAK-Fn14 signaling, primary screen, luciferase reporter cells, uHTS (AID 1159606)
Details: TWEAK-stimulated Fn14 reporter cells, luciferase luminescence, 8 h; at 10 µM; hits give high values

| Structure (SMILES) | inhibition |
| --- | --- |
| CCCCN(CC)C(=O)c1ccccc1Oc1ccccc1 | 11.6% (inactive) |
| Cc1nn(-c2ccc(F)cc2)c(Cl)c1/C=C(/CCC(=O)O)c1nc2ccccc2s1 | -0.77% (inactive) |
| CSc1ncnc2c1ncn2CCCNCC1CCCCC1 | -1.18% (inactive) |
| COc1ccc(CCNc2cc(N3CCN(C(=O)c4ccccc4OC)CC3)ccc2[N+](=O)[O-])cc1OC | 94.3% (active) |
| C/C(=C\c1ccccc1)C1NC(=O)c2c(sc3c2CCCC3)N1 (stereo not drawn) | 77% (active) |
| CCN(CCCNC(=O)CCn1c(=O)[nH]c2ccsc2c1=O)c1ccccc1 | -1.46% (inactive) |
| O=C(/C=C/c1cn(-c2ccccc2)nc1-c1ccc2c(c1)OCCO2)NCCCN1CCOCC1 | -1.36% (inactive) |
| O=C(CCCCCn1c(=O)[nH]c2ccccc2c1=O)NCCc1c[nH]c2ccccc12 | 35% (inactive) |
| Cc1nc(CNS(=O)(=O)c2ccc(Oc3ccccc3)cc2)cs1 | 23.5% (inactive) |
| COc1ccc([C@H]2CC(=O)C[C@@H](CCn3cc(CC4CCCC4)nn3)O2)cc1 | 7.34% (inactive) |
| Clc1ccc(-n2nnnc2-c2cnc(-c3ccccn3)nc2-c2cccs2)cc1 | 10% (inactive) |
| O=S1(=O)CC(N2CCN(CCO)CC2)CN1Cc1cn(Cc2ccc(Cl)cc2)nn1 (stereo not drawn) | -0.1% (inactive) |
| CC1(C(=O)Nc2ccc3c(c2)OCCO3)CCN1C(=O)Cc1cc(F)ccc1F (stereo not drawn) | -3.09% (inactive) |
| CC(C)(C)C1CCC(=O)N2CCC[C@]2(c2ccccc2)C1 (stereo partly drawn) | -2.82% (inactive) |
| NS(=O)(=O)c1ccc(CNC(=O)c2cccc(S(=O)(=O)N3CCc4ccccc43)c2)cc1 | 3.71% (inactive) |
| CCOc1ccccc1-c1cc(C(=O)N2CCOCC2)c2ccccc2n1 | -5.73% (inactive) |
| Cc1cccc(NC(=S)N2CCC(C(=O)c3ccc(F)cc3)CC2)c1 | -7.96% (inactive) |
| Cc1noc(C)c1NC(=O)N(C)C[C@@H]1Oc2cc(Br)ccc2S(=O)(=O)N([C@@H](C)CO)C[C@H]1C | 18.1% (inactive) |
| Cc1nn(Cc2ccc(F)cc2)c(C)c1NC(=O)c1noc2c1CCc1ccccc1-2 | 60.1% (active) |
| CC1(C(=O)NS(=O)(=O)c2ccc(C#N)cc2)CCN1C(=O)CC1CCCC1 (stereo not drawn) | 1.67% (inactive) |
| N#Cc1c(-c2cccs2)nc(SCC(=O)c2ccc(Br)cc2)[nH]c1=O | -12.4% (inactive) |
| CCSc1nsc(NC(=O)Nc2cccc(C(C)=O)c2)n1 | 87.9% (active) |
| O=C(CSc1nnc(-c2ccco2)o1)NCC(=O)c1ccccc1 | 7.83% (inactive) |
| CCCCCC(=O)Nc1ccc(-c2cn3cccnc3n2)cc1 | -20.2% (inactive) |

| Structure (SMILES) | inhibition |
| --- | --- |
| O=C(NC1CCN(S(=O)(=O)c2ccc(F)cc2)CC1)c1ccccc1 | -13.3% (inactive) |
| COc1ccc(/C=N/NC(=O)C(C)N(c2ccc(OC)cc2)S(C)(=O)=O)cc1 (stereo not drawn) | 6.28% (inactive) |
| CCN(CC)CCn1c(=S)[nH]c2ncccc2c1=O | 11.7% (inactive) |
| Oc1c(CN2CCCC2)cc(COCc2ccccc2)c2cccnc12 | 9.88% (inactive) |
| COc1ccc(Cl)cc1NC(=O)COC(=O)C(CC(C)C)N1C(=O)C2CC=CCC2C1=O (stereo not drawn) | -4.03% (inactive) |
| CCOC(=O)[C@]12CCC=C1N(Cc1cccc3ccccc13)C(=O)[C@H](CC(=O)NCc1cccc(C(F)(F)F)c1)C2 | 13.4% (inactive) |
| CCC1(c2ccccc2)NC(=O)N(CC(=O)c2ccc3c(c2)OCO3)C1=O (stereo not drawn) | 1.98% (inactive) |
| CC(=O)C1=CCC(c2ccccc2)N(S(=O)(=O)c2ccc(C)cc2)C1 (stereo not drawn) | 15.7% (inactive) |
| O=C(Nc1ccc(Cl)cc1)c1cc2nc(C3CC3)cc(C(F)(F)F)n2n1 | -7.24% (inactive) |
| COc1ccc(C(=O)Nc2ccccc2C(=O)N/N=C/c2ccc(O)c(OC)c2)cc1 | 103% (active) |
| C(=C\c1ccccc1)/CSc1nnc(-c2cccnc2)n1Cc1ccco1 | -6.4% (inactive) |
| O=C(NN=Cc1ccc2c(c1)CCC2)c1ccccc1O | -39.1% (inactive) |
| CS(=O)(=O)N(C(=O)NC(=O)NC1CCS(=O)(=O)C1)C1CCCCC1 (stereo not drawn) | 13.7% (inactive) |
| CCOC(=O)CCP(=O)(O)C(O)(c1ccccc1)c1ccccc1 | -6.25% (inactive) |
| Cc1ccc(OCC(=O)Nc2ccccc2Sc2ccc(Cl)cc2)c([N+](=O)[O-])n1 | 13.7% (inactive) |
| CCOC(=O)Cc1ncccc1C(=O)Nc1ccc(OC(F)(F)F)cc1 | -7.78% (inactive) |
| CCOC(=O)N1CCN(C(=O)Cn2cnc3ccccc3c2=O)CC1 | -13.1% (inactive) |
| CCS(=O)(=O)N1Cc2ccccc2CC1C(=O)Nc1nc2ccc(F)cc2s1 (stereo not drawn) | 21.8% (inactive) |
| Cc1ccc(S(=O)(=O)n2oc(=O)c(C3CCCCC3)c2N)cc1 | 2.92% (inactive) |
| Cc1cc(S(=O)(=O)N2CCOCC2)ccc1OCC(=O)N1CCOCC1 | 3.41% (inactive) |
| O=C(Cc1ccccc1)Nc1ccc(NC(=O)c2cccnc2)cc1 | 2.31% (inactive) |
| CCOC(=O)c1c(C)oc2cc(Sc3ccccc3)c(O)c(O)c12 | -4.97% (inactive) |
| Cc1nccn1-c1ccc(NC(=O)[C@H]2O[C@@H](n3ccc(=O)[nH]c3=O)[C@H](O)[C@@H]2O)cc1 | -4.03% (inactive) |
| C=CCOC(=O)C1=C(C)NC(C)=C(C(=O)OCC=C)C1c1cccs1 | 20.3% (inactive) |

| Structure (SMILES) | inhibition |
| --- | --- |
| CC(=O)Nc1cccc(C(=O)OCC(=O)NCc2cc(C)c(O)c(C)c2)c1 | -19.2% (inactive) |
| O=C(/C(=C/c1cccc(Cl)c1)c1nc2ccccc2[nH]1)c1ccccc1 | 72.2% (active) |
| CSc1nnc(NC(=O)c2nc(S(=O)(=O)Cc3ccc(C)cc3)ncc2Cl)s1 | 92% (active) |
| CCC1CCCCN1C(=O)CSc1nc2c(c(=O)n1C)SC(C)C2 (stereo not drawn) | 4.38% (inactive) |
| CCc1nc2c(OCC(N)=O)cccn2c1N(C)C(=O)c1ccc(OC)cc1 | -0.65% (inactive) |
| CS(=O)(=O)N(CC(=O)N/N=C/c1ccccn1)c1ccc(Oc2ccccc2)cc1 | 4.09% (inactive) |
| O=[N+]([O-])c1cc(Br)c(O)c(/C=N/Nc2nc3ccccc3s2)c1 | 75.7% (active) |
| OCCNc1nc(Nc2ccc(Cl)c(Cl)c2)nc2ccccc12 | 84.3% (active) |
| Cc1ncoc1C(=O)N1CCCC(C(=O)c2ccc3c4c(cccc24)CC3)C1 (stereo not drawn) | -10.9% (inactive) |
| CCCn1c(N)c(C(=O)CSc2nc3ccccc3c(=O)n2-c2ccc(OC)cc2)c(=O)[nH]c1=O | 2.25% (inactive) |
| Cc1ccc(C(=O)N/C(=C\c2cccs2)C(=O)NCCc2ccccn2)cc1C | 5.63% (inactive) |
| CC(C)(C)NC(=O)Cn1cnc2cc([N+](=O)[O-])ccc2c1=O | 83% (active) |
| O=C(NCC(c1cccs1)N1CCOCC1)c1cc(Cl)ccc1[N+](=O)[O-] (stereo not drawn) | 7.3% (inactive) |
| O=S(=O)(Nc1ccc(O)c2ccccc12)c1ccc(OC(F)(F)F)cc1 | 84.1% (active) |
| Cc1ccc(C2=NN(C(=O)CSc3nc(N)cc(N)n3)C(c3ccco3)C2)cc1 (stereo not drawn) | 9.43% (inactive) |
| CC(C)C[C@@H]1Cc2[nH][nH]c(=O)c2[C@H](CCc2ccccc2)O1 | 17% (inactive) |
| Cc1cccc(-n2c(=O)c3c(C)c(C)sc3n(CC(N)=O)c2=O)c1 | 21.1% (inactive) |
| CSc1ncccc1C(=O)Nc1ccc(C)cn1 | 1.24% (inactive) |
| COc1ccc(S(=O)(=O)N2CCCCC2)cc1NC(=O)COc1ccccc1 | 22.4% (inactive) |
| O=c1cc(N2CCCCC2)c(-c2ccccc2)nn1Cc1cccc(F)c1 | -1.41% (inactive) |
| Cc1ccc(-c2c(C)n([O-])c3c([n+]2=O)CCC3)cc1 | 19% (inactive) |
| O=c1cc(CO)oc(C(Nc2cccc(C(F)(F)F)c2)c2ccccn2)c1O (stereo not drawn) | -5.67% (inactive) |
| CCOC(=O)C(NS(=O)(=O)c1ccc(C)cc1)(C(F)(F)F)P(=O)(OCC(C)C)OCC(C)C (stereo not drawn) | 56.7% (active) |
| c1ccc(-c2cc3c(NCC4COc5ccccc5O4)ncnc3s2)cc1 (stereo not drawn) | 77.3% (active) |

| Structure (SMILES) | inhibition |
| --- | --- |
| N#Cc1ccccc1Sc1ccccc1C(=O)OCC(=O)NC1CCCCC1 | 1.09% (inactive) |
| COc1ccccc1OCCNc1cc(N2CCOCC2)ccc1[N+](=O)[O-] | -47.4% (inactive) |
| CSc1ccccc1C(=O)Nc1cccc(C(C)=O)c1 | 0.31% (inactive) |
| COc1ccc(NC(=O)ON=C2c3ccccc3-c3ccccc32)cc1 | 57.8% (active) |
| CC1CC(C)CN(S(=O)(=O)c2ccc(C(=O)NN3CCOCC3)cc2)C1 (stereo not drawn) | 15.8% (inactive) |
| CSc1ncnc2c1ncn2CC(=O)C1CCC2C3CCC4=CC(=O)CCC4(C)C3CCC12C (stereo not drawn) | 105% (active) |
| C=CC1=C(C(=O)O)N2C(=O)[C@@H](NC(=O)/C(=N/OCC(=O)O)c3csc(N)n3)[C@H]2SC1 | 75.2% (active) |
| CCOc1ccc(NS(=O)(=O)c2ccc(C(=O)NC3CCN(Cc4ccccc4)CC3)cc2)cc1 | 10.7% (inactive) |
| CC(NC(=O)COC(=O)c1ccc(Cl)cc1O)c1ccc(F)cc1 (stereo not drawn) | -8.36% (inactive) |
| O=C(CSc1nnnn1-c1ccc(O)cc1)c1ccc(F)cc1 | -10.2% (inactive) |
| O=C(NCCCO)c1cc2c([nH]c3ccccc32)c(-c2ccc(F)cc2)n1 | 54.8% (active) |
| COc1cc(C(=O)NCc2nnc(SCC(=O)c3ccc(Cl)cc3)o2)cc(OC)c1OC | -10.8% (inactive) |
| O=C(CSc1ccc([N+](=O)[O-])cn1)Nc1ccc(N2CCOCC2)c(Cl)c1 | -16.6% (inactive) |
| COc1cc(N2C(=O)c3ccccc3C2=O)c(Cl)cc1C(=O)OCC(=O)N1CCOCC1 | 16.7% (inactive) |
| O=c1[nH]c(/C=C/c2cccc(Br)c2)nc2ccccc12 | -14.4% (inactive) |
| O=S(=O)(NCCCCCCNS(=O)(=O)c1c(F)cccc1F)c1ccc2c(c1)OCCO2 | 16.7% (inactive) |
| CC1=CC(=C(C#N)c2nc3ccccc3s2)C=C(C)N1c1ccc(F)cc1F | 55.1% (active) |
| CCCS(=O)(=O)Nc1ccc(-c2cn3c(n2)SCC3)cc1 | -17.6% (inactive) |
| Cc1cc(Br)ccc1NC(=O)c1cnc(N2CCN(c3ccccn3)CC2)c2ccccc12 | 80.5% (active) |
| COc1ccc(-n2ncc3c(N4CCc5ccccc54)ncnc32)cc1 | -15.6% (inactive) |
| CCCNCc1cc(OCC)c(OCC(=O)Nc2ccccc2)cc1Br | 3.35% (inactive) |

— PubChem BioAssay AID1159606 (Sanford-Burnham Center for Chemical Genomics, 2016)
